Consider 28 compounds from PubChem BioAssay (Tox21).

SMILES strings stand for the structures. Several values for one entry are separate records, joined by “and”; a condition that tells them apart may be missing. Equal entries are not always repeated. Values without a mark were called inactive. Results filed as inconclusive are left out. Activity calls are given as the source filed them. Unless noted, calls come from the whole dose curve; as a rule, active = well fitted curve in the direction sought with a large enough effect in the repeat runs; inconclusive = weak or mixed curves; inactive = no such curve, though single readings can be large; an effect the other way counts as inactive or inconclusive.

Test [1] in a line: qHTS assay for small molecule disruptors of the mitochondrial membrane potential (AID 720635). Note: potency is the fitted concentration of half-maximal effect. In short, it runs like this:
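Mitochondrial membrane potential tracked with Mito-MPS dye, red aggregates (ex 540/em 590 nm) against green monomers (ex 490/em 535 nm). Compound treatment 1 hr at 37C, dye 30 min in HepG2.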
Background: qHTS replaces the single test concentration by a dilution series.

In test [2] the target is Glucocorticoid receptor (Homo sapiens) (UniProt P04150). Kind of test: qHTS assay to identify small molecule antagonists of the glucocorticoid receptor (GR) signaling pathway (AID 720692; active = well fitted inhibition curve with a large enough effect in the signal ratio in the repeat runs, not every such curve was filed as active; the % refers to the signal ratio). The procedure, abridged:
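GR-bla HeLa cells (beta-lactamase reporter under glucocorticoid response element) were pre-plated 4 h at 37 C, treated with compounds plus 5 nM dexamethasone (final) for 18 h, then read by LiveBLAzer B/G FRET fluorescence after 2 h.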

Test [3] in a line: qHTS assay for identifying genotoxic compounds that show differential cytotoxicity against isogenic chicken DT40 cell lines with known DNA damage response pathways - Rad54/Ku70 mutant cell line (AID 743015). Note: nearly all actives have a fitted effect of over 60% in size. Note: potency is the fitted concentration of half-maximal effect.
Test [4] has as its target Estrogen receptor (Homo sapiens) (UniProt P03372). Kind of test: qHTS assay to identify small molecule antagonists of the estrogen receptor alpha (ER-alpha) signaling pathway (AID 743069; active = well fitted curve in the direction sought with a large enough effect in the signal ratio in the repeat runs, not every such curve was filed as active; the % refers to the signal ratio). In short, it runs like this:
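Compound effects are measured against 17beta-estradiol stimulation in HEK293 cells with a UAS-controlled beta-lactamase reporter for ER-alpha. Exposure lasts 18 hr at 37C; LiveBLAzer B/G FRET substrate follows for 2 hr at room temperature.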

The target in test [5] is Androgen receptor (Homo sapiens) (UniProt P10275). Kind of test: qHTS assay to identify small molecule agonists of the androgen receptor (AR) signaling pathway using the MDA cell line (AID 743040; note: nearly all actives have a fitted effect of over 20% in size; note: potency is the fitted concentration of half-maximal effect). In short, it runs like this: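 After a 5 h incubation at 37C and 0% CO2, MDA-kb2 reporter cells were dosed with compounds in DMSO and kept 16 h under the same conditions. Luciferase activity was then read as luminescence with ONE-Glo.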
Androgen receptor (Homo sapiens), sequence (P10275 whole entry, looked up): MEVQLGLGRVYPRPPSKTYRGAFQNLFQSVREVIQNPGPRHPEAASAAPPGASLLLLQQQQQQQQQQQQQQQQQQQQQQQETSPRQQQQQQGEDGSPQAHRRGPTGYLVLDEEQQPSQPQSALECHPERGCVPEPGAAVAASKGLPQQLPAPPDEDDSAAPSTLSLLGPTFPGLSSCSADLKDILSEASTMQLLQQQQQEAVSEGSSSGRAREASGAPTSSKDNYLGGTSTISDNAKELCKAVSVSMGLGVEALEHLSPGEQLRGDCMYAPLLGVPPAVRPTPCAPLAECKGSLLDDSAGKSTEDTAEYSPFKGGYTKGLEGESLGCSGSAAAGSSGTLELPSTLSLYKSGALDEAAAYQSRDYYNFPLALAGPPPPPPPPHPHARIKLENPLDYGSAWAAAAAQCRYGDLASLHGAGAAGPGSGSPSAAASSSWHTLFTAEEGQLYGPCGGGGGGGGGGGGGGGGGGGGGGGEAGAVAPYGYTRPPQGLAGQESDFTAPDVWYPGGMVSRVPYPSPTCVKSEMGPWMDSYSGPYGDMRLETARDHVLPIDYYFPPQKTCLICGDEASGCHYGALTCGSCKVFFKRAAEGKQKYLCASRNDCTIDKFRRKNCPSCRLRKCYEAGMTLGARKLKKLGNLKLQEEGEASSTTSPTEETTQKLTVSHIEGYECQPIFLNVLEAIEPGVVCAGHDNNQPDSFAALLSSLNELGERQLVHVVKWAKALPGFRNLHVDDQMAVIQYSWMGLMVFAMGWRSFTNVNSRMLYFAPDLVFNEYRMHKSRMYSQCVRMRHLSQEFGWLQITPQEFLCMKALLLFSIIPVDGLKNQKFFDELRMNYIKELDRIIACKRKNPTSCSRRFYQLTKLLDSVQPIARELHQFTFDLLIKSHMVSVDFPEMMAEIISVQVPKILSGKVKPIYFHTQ

For test [6] the target is unchanged. Put plainly: qHTS assay to identify small molecule antagonists of the androgen receptor (AR) signaling pathway using the MDA cell line (AID 743042; note: nearly all actives have a fitted effect of over 55% in size; note: potency is the fitted concentration of half-maximal effect). In short, it runs like this: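 Antagonist mode: compounds plus R1881 agonist added to MDA-kb2 AR-luc cells, incubated 16 h at 37C. Luciferase reporter luminescence quantified, with multiplexed CellTiter-Fluor readout for cell viability.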

Test [7] can be described thus: qHTS assay to identify small molecule antagonists of the estrogen receptor alpha (ER-alpha) signaling pathway using the BG1 cell line in the presence of 0.1 nM 17-beta-estradiol - cell viability counter screen (AID 1259241). Note: nearly all actives have a fitted effect of over 40% in size. In short, it runs like this: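 VM7Luc4E2, 4,000 cells/well, phenol red-free medium + 10% charcoal-stripped FBS; 24 hr plating; cpd + 0.1 nM E2 final, 22 hr 37C/5% CO2; CellTiter-Fluor 30 min, fluorescence.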

Test [8] in a line: qHTS assay to identify small molecule antagonists of the androgen receptor (AR) signaling pathway using the MDA cell line in the presence of 0.5 nM R1881 - cell viability counter screen (AID 1259242). Note: nearly all actives have a fitted effect of over 45% in size. In short, it runs like this:
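MDA-kb2 cells (human breast carcinoma, stably carrying MMTV-luciferase reporter) were exposed to compounds with 0.5 nM R1881 (final) for 16 hr at 37C, 0% CO2; viability then read as live-cell protease fluorescence (CellTiter-Fluor, 30 min) in the same wells.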

Test [9] addresses Androgen receptor (Homo sapiens) (UniProt P10275). Put plainly: qHTS assay to identify small molecule antagonists of the androgen receptor (AR) signaling pathway (AID 743035; active = well fitted inhibition curve with a large enough effect in the signal ratio in the repeat runs, not every such curve was filed as active; the % refers to the signal ratio; note: potency is the fitted concentration of half-maximal effect). The procedure, abridged:
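HEK293 cells stably carrying a UAS-driven beta-lactamase reporter (AR-UAS-bla GripTite) were plated for 4 h at 37C, then given compound and the agonist R1881 and incubated 16 h. Reporter activity was read by LiveBLAzer B/G FRET fluorescence after 2 h at room temperature.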

For test [10] the target is unchanged. Kind of test: qHTS assay to identify small molecule agonists of the androgen receptor (AR) signaling pathway (AID 743036; active = well fitted activation curve with a large enough effect in the signal ratio in the repeat runs, with a control signal flat, not every such curve was filed as active; the % refers to the signal ratio). The procedure, abridged:
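Fluorescence from a beta-lactamase FRET substrate served as read-out in AR-UAS-bla GripTite HEK293 cells. Cells were treated with DMSO-dissolved compounds for 16 h at 37C, then with LiveBLAzer B/G substrate for 2 h at room temperature.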

Glucocorticoid receptor (Homo sapiens), sequence (P04150 whole entry, looked up): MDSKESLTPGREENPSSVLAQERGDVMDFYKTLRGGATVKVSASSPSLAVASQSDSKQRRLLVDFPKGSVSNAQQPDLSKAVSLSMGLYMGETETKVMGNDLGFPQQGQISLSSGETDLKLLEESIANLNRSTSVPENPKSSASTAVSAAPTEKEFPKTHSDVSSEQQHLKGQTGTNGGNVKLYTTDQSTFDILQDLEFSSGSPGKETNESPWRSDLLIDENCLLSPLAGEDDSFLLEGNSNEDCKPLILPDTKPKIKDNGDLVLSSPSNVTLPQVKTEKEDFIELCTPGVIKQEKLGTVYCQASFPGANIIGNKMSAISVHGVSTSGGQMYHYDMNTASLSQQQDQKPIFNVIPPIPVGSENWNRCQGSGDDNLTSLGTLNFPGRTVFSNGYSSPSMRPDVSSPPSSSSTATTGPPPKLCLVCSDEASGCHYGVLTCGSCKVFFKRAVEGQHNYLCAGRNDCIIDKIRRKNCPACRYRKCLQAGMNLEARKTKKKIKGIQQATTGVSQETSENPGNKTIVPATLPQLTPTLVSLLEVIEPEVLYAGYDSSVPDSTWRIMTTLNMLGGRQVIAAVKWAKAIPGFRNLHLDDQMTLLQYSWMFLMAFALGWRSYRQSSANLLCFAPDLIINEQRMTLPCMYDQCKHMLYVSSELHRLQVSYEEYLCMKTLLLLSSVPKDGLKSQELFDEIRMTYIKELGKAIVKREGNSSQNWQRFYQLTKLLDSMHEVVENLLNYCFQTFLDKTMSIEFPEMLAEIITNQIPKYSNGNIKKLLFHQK
Estrogen receptor (Homo sapiens), sequence (P03372 whole entry, looked up): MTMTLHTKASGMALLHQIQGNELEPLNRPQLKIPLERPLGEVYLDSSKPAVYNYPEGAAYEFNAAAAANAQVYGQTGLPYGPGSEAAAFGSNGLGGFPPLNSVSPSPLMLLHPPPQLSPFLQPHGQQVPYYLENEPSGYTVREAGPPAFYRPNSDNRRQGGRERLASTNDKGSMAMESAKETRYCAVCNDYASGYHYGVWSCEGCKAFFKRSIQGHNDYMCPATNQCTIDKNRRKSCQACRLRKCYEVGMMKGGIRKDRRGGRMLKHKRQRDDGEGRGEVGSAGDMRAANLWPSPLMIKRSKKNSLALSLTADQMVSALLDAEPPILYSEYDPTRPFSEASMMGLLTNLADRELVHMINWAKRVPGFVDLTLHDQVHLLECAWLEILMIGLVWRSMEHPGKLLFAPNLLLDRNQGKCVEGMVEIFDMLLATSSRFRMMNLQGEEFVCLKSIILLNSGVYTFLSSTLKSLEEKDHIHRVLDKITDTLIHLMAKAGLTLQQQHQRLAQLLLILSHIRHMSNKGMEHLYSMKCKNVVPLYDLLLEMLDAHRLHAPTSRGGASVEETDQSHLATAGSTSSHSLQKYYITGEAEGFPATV

With `CNC(=O)OCC[N+](C)(C)C`, the Potency entry in test [1], in test [2] and in test [3] was “inactive” each time.
`O=C(C[C@@H]1NCCC[C@H]1O)Cn1cnc2cc(Br)c(Cl)cc2c1=O`: the Potency entry in test [2], in test [3] and in test [4] was “inactive” throughout.
For the compound `CN=C1CN(O)C(c2ccccc2)=c2cc(Cl)ccc2=N1`, the Potency result in test [2], in [3] and in [4] was “inactive” throughout.
Regarding `O=[N+]([O-])c1cc(I)c(O)c(I)c1`, the Potency entry in [5] and in [6] was “inactive” in each case.
With `CCC1(CC)C(=O)NC(=O)N(C)C1=O`, the Potency entry in test [2] and in test [3] was “inactive” in each case.
As for `CN(C)CCCCCCN(C)C`, the Potency entry in test [1], in [2], in [3], in [7] and in test [8] was “inactive” each time.
As to `CCC(C)(S(=O)(=O)CC)S(=O)(=O)CC`, the Potency entry in test [3] is “inactive”.
For the compound `O=S(=O)(O)c1cc(O)ccc1O`, the Potency entry in test [1], in test [2], in test [3], in test [7] and in test [8] was “inactive” in each case.
As to `C[C@@H](CO)NC(=O)[C@@H]1C=C2c3cccc4[nH]cc(c34)C[C@H]2N(C)C1`, the Potency in test [1] was 9.44 µM (active); in test [5], 26.6 µM (active). For the same compound, the Potency entry in test [2], in [9] and in test [6] was “inactive” in each case.
As to `COc1ccc(OC)c([C@@H](O)[C@H](C)N)c1`, the Potency entry in [1], in [2], in test [5], in test [6] and in test [4] was “inactive” throughout.
As for `C[C@@H]([C@H](O)c1ccccc1)N(C)C`, the Potency result in test [2] and in test [4] was “inactive” in each case.
Take `Cc1ccccc1-n1c(CF)nc2ccc(N)cc2c1=O`: the Potency result in test [1], in [9], in [10] and in test [6] was “inactive” throughout. Moreover, the Potency in test [5] is 26.6 µM (active).
With `CCOc1ccc2c3c1O[C@H]1[C@@H](O)C=C[C@H]4[C@@H](C2)N(C)CC[C@@]341`, the Potency result in test [1], in test [2], in test [3] and in test [4] was “inactive” throughout.
Turning to `C[C@]12C=CC(=O)C=C1CC[C@@H]1[C@@H]2CC[C@]2(C)OC(=O)CC[C@@H]12`, the Potency entry in test [1] and in test [3] was “inactive” throughout.
`C[C@]12CC[C@H](OS(=O)(=O)O)CC1=CC[C@@H]1[C@@H]2CC[C@]2(C)C(=O)CC[C@@H]12`: the Potency entry in test [3], in [9] and in [6] was “inactive” each time. Moreover, the Potency in [5] is 21.1 µM (active).
Consider `[2H]C([2H])([2H])[C@H](N)Cc1ccccc1`, for which the Potency result in test [2], in test [3], in test [9], in [5], in test [6] and in test [4] was “inactive” each time.
As to `COc1ccc2c3c1O[C@H]1[C@@H](O)C=C[C@H]4[C@@H](C2)NCC[C@@]341`, the Potency entry in [2] and in test [3] was “inactive” each time.
Turning to `CC(=O)OC1CN2CCC1CC2` (centres undefined), the Potency result in test [2], in [3] and in test [4] was “inactive” each time.
`CC(Cc1ccccc1)NC=O` (centres undefined): the Potency result in test [3] is “inactive”.
On the same count and under the same terms, with `CCCCNCC(O)c1ccc(O)cc1` (centres undefined) the entry was “inactive”.
Regarding `COc1ccc2c(c1)C13CCCC[C@@H]1C(C2)N(C)CC3` (some centres undefined), the Potency entry in test [2] and in test [3] was “inactive” each time.
For `O=C1CCCCC1CN1CCCCC1` (centres undefined), the Potency result in [2], in [9], in [10], in [5] and in [6] was “inactive” throughout.
In the case of `C[N+]1([O-])[C@@H]2CC(OC(=O)[C@H](CO)c3ccccc3)C[C@H]1[C@@H]1O[C@@H]12` (some centres undefined), the Potency result in test [1], in [2], in test [3], in test [9], in test [5] and in test [6] was “inactive” throughout. The Potency result in test [4] is “inactive”.
Take `c1csc(C2(N3CCCCC3)CCCCC2)c1`: the Potency result in test [1] and in test [3] was “inactive” throughout.
Consider `O=C(CCl)c1ccc(Oc2ccc(C(=O)CCl)cc2)cc1`, for which the Potency result in test [1] and in test [4] was “inactive” in each case.
For the compound `CNc1ccc(C(=O)CC(O)CCC(C)C2OC(=O)CC(O)CC(=O)CC(O)CC(O)CC(O)CC(O)CC3(O)CC(O)C(C(=O)OC)C(CC(O[C@@H]4O[C@H](C)[C@@H](O)[C@H](N)[C@@H]4O)/C=C/C=C/C=C/C=C/C=C/C=C/C=C/C2C)O3)cc1` (some centres undefined), the Potency in test [1] was 16.8 µM (active). Besides, the Potency result in [2] and in test [4] was “inactive” each time.
For the compound `Oc1cc[c]([Hg][Cl])cc1`, the Potency in test [1] is 11.9 µM (active); in test [3], 0.473 µM (active); in test [9], 19 µM (active); in test [6] it was 8.41 µM (active) and 5.96 µM (active). Besides, in test [5], the Potency result was “inactive”.
On to `COC([CH2][Hg])CNC(=O)c1ccccc1OCC(=O)O` (centres undefined), for which the Potency entry in test [1], in [2] and in test [4] was “inactive” each time. Besides, the Potency in [3] is 2.98 µM (active).
